Over roughly 68,000 sequences, “fluorescence intensity (a.u.)” has its median near 9,100; the highest 2% begin near 16,000. The full list was thinned out, with the highest values kept by preference.

Sequence of OsWRKY34 (Q0JBA9 entry or part of it): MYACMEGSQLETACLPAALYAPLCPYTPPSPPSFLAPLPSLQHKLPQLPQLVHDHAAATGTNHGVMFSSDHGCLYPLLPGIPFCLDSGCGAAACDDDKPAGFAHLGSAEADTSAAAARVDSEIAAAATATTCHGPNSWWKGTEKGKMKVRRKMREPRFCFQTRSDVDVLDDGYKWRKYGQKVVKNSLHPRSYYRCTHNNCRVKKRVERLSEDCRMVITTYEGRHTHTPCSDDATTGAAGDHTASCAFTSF

The target in the assay is OsWRKY34 (Oryza sativa, UniProt Q0JBA9 1-250). Put plainly: protein-binding microarray (RPBM); PBS, 2% BSA, 51.3 ng/ul salmon testes DNA, 50 uM zinc acetate, 200 nM TF, 25 C, 1 h; high values mean tight binding. To be noted: protein: recombinant; tags: N-terminal polyhistidine and DsRed monomer fusion (pET32a); label: CyDye5-dUTP incorporated in the synthesized complementary strand; 3' TTTTT single-stranded linker to array surface; dsDNA, one strand shown. The essentials:
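Polyhistidine-tagged DsRed fusions of transcription factors, joined at the N-terminus, were expressed in E. coli BL21-CodonPlus and isolated on Ni–NTA. They were incubated at 200 nM for 1 h at 25 °C on a custom Agilent array, double-stranded and BSA-blocked, in PBS with 2% BSA, salmon testes DNA and 50 µM zinc acetate. The binding signal is per-feature fluorescence intensity (arbitrary units) read on an Axon 4000B scanner after washing.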
As to “TCGCAGCAGCTGTTTTACCGGCTAGTTTTTTGCACACATCCGGAGTCACCTAGTGCAG”, the binding signal is 8600 fluorescence intensity (a.u.).
For the sequence “CCTGTGTGTTGGTGCTGTCGGTATGTGGGTGGTGGTATTTCGGAGTCACCTAGTGCAG”, the binding signal is 14600 fluorescence intensity (a.u.).
“TCGAAATGTTTGACACCGTTGACTTTTTAGCATATGTTTGCGGAGTCACCTAGTGCAG”: the binding signal is 33700 fluorescence intensity (a.u.).
For “CAGGTCATTTTGGTGTGTGCTTTGCGGTATTAACTCGTGCCGGAGTCACCTAGTGCAG”, the binding signal was 8700 fluorescence intensity (a.u.).
Take “AAGAGGGTGGGTTGTTGGGGAGAGGGGAGGGAGGAGGATTCGGAGTCACCTAGTGCAG”: the binding signal is 20100 fluorescence intensity (a.u.).
“TCTGAAGATGAGAGAGAGCTCACAGTTTATGGTTTTTGTACGGAGTCACCTAGTGCAG”: the binding signal was 8830 fluorescence intensity (a.u.).
For the sequence “TCGCCATCGATCGATCGTCTCAACCTCAACCACATTATTGCGGAGTCACCTAGTGCAG”, the binding signal was 8550 fluorescence intensity (a.u.).
Regarding “TGACTTTTTCTCACATGTTTGACCATTCGTCTTATTAAAACGGAGTCACCTAGTGCAG”, the binding signal was 12500 fluorescence intensity (a.u.).
Take “GGGTTGATGTGTGGTGAAGGGTAGGTAATTTGTAGGAGTACGGAGTCACCTAGTGCAG”: the binding signal is 10800 fluorescence intensity (a.u.).
Regarding “TGTGCCTCCGGATTTGACCTTTCCTCGAACCTTCTTCTTCCGGAGTCACCTAGTGCAG”, the binding signal is 13300 fluorescence intensity (a.u.).
Take “GCCGTTGACTTTTTAACACATGTTTGACCATTCGTCTTATCGGAGTCACCTAGTGCAG”: the binding signal is 60200 fluorescence intensity (a.u.).
Take “GATTTTTAGTGAATATAATGAAATTTCACAGGGGAGGGGCCGGAGTCACCTAGTGCAG”: the binding signal was 13400 fluorescence intensity (a.u.).
Next, “TTGTAGTACTAGGTCGTATCTAATACTAGTTGATTTTTTACGGAGTCACCTAGTGCAG”: 8190 fluorescence intensity (a.u.); “AAAATAACTTACGGGGTGGAATGTCAAACTTCAAGTGACTCGGAGTCACCTAGTGCAG”: 8470 fluorescence intensity (a.u.); “AGGTTATAAGACGTTTTGACTTTGGTTAAAGTCAAACTACCGGAGTCACCTAGTGCAG”: 9600 fluorescence intensity (a.u.).
Regarding “TAGTTTTCTCATGTTCATCAATTTAAATACCTAACAATACCGGAGTCACCTAGTGCAG”, the binding signal is 8180 fluorescence intensity (a.u.).
The result for “CGCTCCGCGATTCGTGTTGGTTCTTTTTTTTGTTTCTTGGCGGAGTCACCTAGTGCAG” reads 8470 fluorescence intensity (a.u.); that for “TCCATCACTAGCTATTTTGGTACTTTCATCTACTTATTACCGGAGTCACCTAGTGCAG”, 8340 fluorescence intensity (a.u.).
For “TGGGTGGGTTGGGTGGGTGGGTGGGTGCGCGGCGGGTATGCGGAGTCACCTAGTGCAG”, the binding signal was 32800 fluorescence intensity (a.u.).
On to “TGGGGTCATGTTTGTACTTTGGCAACTGGTCGACTTCATACGGAGTCACCTAGTGCAG”, for which the binding signal was 18400 fluorescence intensity (a.u.).
Consider “CTTTTTAGCATATGTTTGACCGTTTGTCTTATTTAAAATACGGAGTCACCTAGTGCAG”, for which the binding signal is 9700 fluorescence intensity (a.u.).
As for “GCTTGCTTTGTCACATGCAGTTTTACACCTTTTATTTCTCCGGAGTCACCTAGTGCAG”, the binding signal was 10400 fluorescence intensity (a.u.).
The result for “CTCACTTGACCGTGAACAGCACTCACTTGATTTGTACTTTCGGAGTCACCTAGTGCAG” reads 10000 fluorescence intensity (a.u.).

Values taken from paper PMC7819943, “Rice protein-binding microarrays: a tool to detect cis-acting elements near promoter regions in rice”.
